Measurements taken from PubChem BioAssay (EPA / NIEHS).
Several values for one entry are separate records, joined by “and”; a condition that tells them apart may be missing. Identical values can stand only once. Inconclusive results are not listed. A structure can be active in one record and inactive in another. Activity calls are given as the source filed them. How the source made its calls: active means hit-call score of the fitted dose curve at least 0.9, where 1 is the maximum; inconclusive means response in the unintended direction; inactive means score below 0.9.

How the values were obtained:
[1] = target: human Colony Stimulating Factor 1 Receptor (CSF1R), CSF1R (gene 1436) (UniProt P07333); assay: NVS_ENZ_hCSF1R: NovaScreen (NVS) Enzymatic Assay for human Colony Stimulating Factor 1 Receptor (CSF1R) (AID 2283150)
human Colony Stimulating Factor 1 Receptor (CSF1R), CSF1R (gene 1436), sequence (P07333 whole entry, looked up): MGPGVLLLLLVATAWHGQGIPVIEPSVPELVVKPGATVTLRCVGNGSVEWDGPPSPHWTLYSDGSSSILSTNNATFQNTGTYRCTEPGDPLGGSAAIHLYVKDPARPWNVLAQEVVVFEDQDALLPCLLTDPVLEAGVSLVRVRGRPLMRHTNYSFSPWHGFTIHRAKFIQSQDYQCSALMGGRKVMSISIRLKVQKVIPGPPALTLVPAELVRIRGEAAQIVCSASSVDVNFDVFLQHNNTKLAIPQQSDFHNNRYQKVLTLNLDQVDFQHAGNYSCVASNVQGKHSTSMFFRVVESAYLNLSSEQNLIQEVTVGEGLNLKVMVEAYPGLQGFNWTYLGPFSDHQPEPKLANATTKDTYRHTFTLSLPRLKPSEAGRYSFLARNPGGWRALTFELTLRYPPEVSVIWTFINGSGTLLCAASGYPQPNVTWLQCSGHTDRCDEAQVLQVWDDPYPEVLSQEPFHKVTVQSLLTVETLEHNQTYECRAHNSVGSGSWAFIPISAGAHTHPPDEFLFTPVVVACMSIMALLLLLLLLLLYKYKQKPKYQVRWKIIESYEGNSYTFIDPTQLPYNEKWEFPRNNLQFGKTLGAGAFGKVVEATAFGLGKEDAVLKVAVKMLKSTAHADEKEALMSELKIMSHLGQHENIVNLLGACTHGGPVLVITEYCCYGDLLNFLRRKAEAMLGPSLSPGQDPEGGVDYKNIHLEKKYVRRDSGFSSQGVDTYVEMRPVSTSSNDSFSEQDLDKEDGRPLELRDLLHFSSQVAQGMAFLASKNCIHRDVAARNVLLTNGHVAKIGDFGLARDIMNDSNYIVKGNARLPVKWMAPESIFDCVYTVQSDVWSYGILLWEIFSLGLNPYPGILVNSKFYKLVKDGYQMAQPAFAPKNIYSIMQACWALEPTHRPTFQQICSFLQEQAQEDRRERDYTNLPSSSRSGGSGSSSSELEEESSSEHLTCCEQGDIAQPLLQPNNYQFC
In short: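 Compounds screened in duplicate at 25 uM, then concentration-response (top 50 uM) for those passing threshold such as 30% inhibition; recombinant CSF1R activity measured 1 h post-dosing via fluorescent substrate/product mobility-shift separation, loss of signal versus DMSO.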

[2] = target: human Caspase 8 (CASP8), CASP8 (gene 841) (UniProt Q14790); assay: NVS_ENZ_hCASP8: NovaScreen (NVS) Enzymatic Assay for human Caspase 8 (CASP8) (AID 2283146)
human Caspase 8 (CASP8), CASP8 (gene 841), sequence (Q14790 whole entry, looked up): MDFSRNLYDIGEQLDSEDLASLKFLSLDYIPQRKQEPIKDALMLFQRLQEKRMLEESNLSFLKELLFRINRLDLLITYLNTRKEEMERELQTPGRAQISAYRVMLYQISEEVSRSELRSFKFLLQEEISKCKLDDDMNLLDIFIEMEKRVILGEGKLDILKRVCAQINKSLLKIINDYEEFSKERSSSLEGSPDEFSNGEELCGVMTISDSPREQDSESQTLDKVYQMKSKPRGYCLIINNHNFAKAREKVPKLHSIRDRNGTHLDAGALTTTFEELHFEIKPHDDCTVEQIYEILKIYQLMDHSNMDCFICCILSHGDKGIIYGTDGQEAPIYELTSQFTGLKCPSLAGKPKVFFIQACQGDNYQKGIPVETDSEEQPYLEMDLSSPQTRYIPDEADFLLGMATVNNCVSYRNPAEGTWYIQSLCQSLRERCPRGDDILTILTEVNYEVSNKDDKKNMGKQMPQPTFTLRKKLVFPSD
In short: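 The primary screen tested compounds in duplicate at a single 25 uM concentration, with actives followed up in concentration series. Activity of recombinant (E. coli) protease was measured by fluorescence 1 h post-dose, as signal loss against DMSO.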

[3] = target: human AKT serine/threonine Kinase 2 (AKT2), AKT2 (gene 208) (UniProt P31751); assay: NVS_ENZ_hAKT2: NovaScreen (NVS) Enzymatic Assay for human AKT serine/threonine Kinase 2 (AKT2) (AID 2283141)
human AKT serine/threonine Kinase 2 (AKT2), AKT2 (gene 208), sequence (P31751 whole entry, looked up): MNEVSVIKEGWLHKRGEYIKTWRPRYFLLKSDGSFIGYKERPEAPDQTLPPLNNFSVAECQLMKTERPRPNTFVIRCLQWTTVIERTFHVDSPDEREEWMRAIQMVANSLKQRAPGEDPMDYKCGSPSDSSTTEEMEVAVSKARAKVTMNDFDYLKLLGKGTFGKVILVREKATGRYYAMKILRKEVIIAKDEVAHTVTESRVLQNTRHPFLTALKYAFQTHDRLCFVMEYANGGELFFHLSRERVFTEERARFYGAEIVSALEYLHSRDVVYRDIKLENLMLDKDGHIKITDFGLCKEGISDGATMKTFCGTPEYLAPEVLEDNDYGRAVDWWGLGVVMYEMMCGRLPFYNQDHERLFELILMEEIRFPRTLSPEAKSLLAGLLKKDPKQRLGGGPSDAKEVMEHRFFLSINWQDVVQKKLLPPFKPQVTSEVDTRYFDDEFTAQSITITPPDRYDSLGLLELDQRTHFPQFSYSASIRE
In short: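 Cell-free fluorescence/electrophoretic mobility shift readout of recombinant human AKT2 activity, 1 h after chemical dosing. Duplicate primary screen at 25 uM, then singleton concentration-response up to 50 uM; loss of signal versus DMSO baseline.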

[4] = target: human Dual Specificity Protein Phosphatase 3 (DUSP3), DUSP3 (gene 1845) (UniProt P51452); assay: NVS_ENZ_hDUSP3: NovaScreen (NVS) Enzymatic Assay for human Dual Specificity Protein Phosphatase 3 (DUSP3) (AID 2283152);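 further: phosphatase activity of recombinant human DUSP3 on a fluorogenic substrate without cells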
human Dual Specificity Protein Phosphatase 3 (DUSP3), DUSP3 (gene 1845), sequence (P51452 whole entry, looked up): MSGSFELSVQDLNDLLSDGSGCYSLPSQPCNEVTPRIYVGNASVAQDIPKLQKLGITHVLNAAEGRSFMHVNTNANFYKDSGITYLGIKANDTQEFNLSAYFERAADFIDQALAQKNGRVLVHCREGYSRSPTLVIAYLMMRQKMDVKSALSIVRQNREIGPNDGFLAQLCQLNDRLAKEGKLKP
Method: NVS_ENZ_hDUSP3 is a biochemical, single-readout assay that uses extracted gene-proteins in a cell-free assay. Measurements were taken 0 hour after chemical dosing in a 96-well plate.NVS_ENZ_hDUSP3 is one of one assay component(s) measured or calculated from the NVS_ENZ_hDUSP3 assay. It is designed to make measurements of enzyme activity, a form of enzyme reporter, as detected with fluorescence intensity signals by Fluorescence technology.Data from the assay component NVS_ENZ_hDUSP3 was analyzed into 1 assay endpoint. This assay endpoint, NVS_ENZ_hDUSP3, was analyzed in the positive analysis fitting direction relative to DMSO as the negative control and baseline of activity. Using a type of enzyme reporter, loss-of-signal activity can be used to understand changes in the enzymatic activity as they relate to the gene DUSP3. Furthermore, this assay endpoint can be referred to as a primary readout, because this assay has produced multiple assay endpoints where this one serves a enzymatic activity function. To generalize the intended target to other relatable targets, this assay endpoint is annotated to the phosphatase intended target family, where the subfamily is dual-specific phosphatase.
(§1) Binding assays used specific radioligands (tritiated, iodinated) with non-radioactive competitive displacement ligands in agonist or antagonist protocols (as indicated) and various reference compounds and inhibitors to titrate specific binding to receptors and transporters. Most enzyme assays (CYPs, kinases, phosphatases, proteases, HDACs) used recombinant protein and specific substrates (fluorescence mostly, some colorimetric and radioactive) and inhibitors, followed by a biochemical separation of substrate and product. All assays for the biochemical HTS were initially run in duplicate at a single concentration (10 uM for CYP450 assays and 25 uM for all others). […] Each assay was run with positive and negative controls, and concurrent controls on every plate. The follow-up (secondary) screen tested active chemical-pairs in concentration series, as well as a few additional assays not tested in the primary screen, some selected negative inactives, and several cases re-run in the concentration series for confirmatory purposes.

[5] = target: human Aurora Kinase A - serine/threonine-protein Kinase 6 (AurA), AURKA (gene 6790) (UniProt O14965); assay: NVS_ENZ_hAurA: NovaScreen (NVS) Enzymatic Assay for human Aurora Kinase A - serine/threonine-protein Kinase 6 (AurA) (AID 2283142)
human Aurora Kinase A - serine/threonine-protein Kinase 6 (AurA), AURKA (gene 6790), sequence (O14965 whole entry, looked up): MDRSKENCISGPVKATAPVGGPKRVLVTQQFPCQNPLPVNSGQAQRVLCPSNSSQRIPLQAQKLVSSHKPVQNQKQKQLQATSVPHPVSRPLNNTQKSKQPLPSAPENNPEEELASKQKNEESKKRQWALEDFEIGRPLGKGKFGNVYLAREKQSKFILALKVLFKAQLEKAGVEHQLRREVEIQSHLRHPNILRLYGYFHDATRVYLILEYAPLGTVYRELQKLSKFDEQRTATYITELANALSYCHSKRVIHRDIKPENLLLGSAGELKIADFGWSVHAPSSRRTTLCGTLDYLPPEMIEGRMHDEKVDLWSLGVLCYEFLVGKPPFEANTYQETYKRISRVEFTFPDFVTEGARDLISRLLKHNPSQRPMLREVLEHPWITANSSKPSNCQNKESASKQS
In short: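 Recombinant human AurA activity read by fluorescence after mobility-shift separation of product from substrate; 1 hour incubation. Chemicals first run in duplicate at 25 uM, then concentration series to 50 uM if over threshold; fitted relative to DMSO.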

[6] = target: human Casein Kinase 2- alpha 2 beta 2 (CK2a2b2), CSNK2A1 (gene 1457) (UniProt P68400); assay: NVS_ENZ_hCK2a2b2: NovaScreen (NVS) Enzymatic Assay for human Casein Kinase 2- alpha 2 beta 2 (CK2a2b2) (AID 2283147)
human Casein Kinase 2- alpha 2 beta 2 (CK2a2b2), CSNK2A1 (gene 1457), sequence (P68400 whole entry, looked up): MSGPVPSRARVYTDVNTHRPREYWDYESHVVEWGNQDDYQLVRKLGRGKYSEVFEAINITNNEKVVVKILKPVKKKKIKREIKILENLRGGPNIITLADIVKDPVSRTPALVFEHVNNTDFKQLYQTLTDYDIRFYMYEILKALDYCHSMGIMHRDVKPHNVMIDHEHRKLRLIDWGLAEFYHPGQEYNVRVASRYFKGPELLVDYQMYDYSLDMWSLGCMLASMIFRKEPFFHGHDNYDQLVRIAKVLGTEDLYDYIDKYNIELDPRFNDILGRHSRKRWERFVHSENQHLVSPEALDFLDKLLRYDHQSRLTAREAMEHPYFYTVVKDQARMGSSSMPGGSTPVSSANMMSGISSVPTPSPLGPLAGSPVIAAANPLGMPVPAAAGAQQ
In short: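 Compounds were first screened in duplicate at 25 uM, and those passing the threshold were re-tested in concentration series up to a 50 uM maximum. Kinase activity of recombinant human CK2 α2β2 was measured 1 h after dosing by fluorescent substrate/product mobility-shift separation.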

[7] = target: human Casein Kinase 1-delta (CK1D), CSNK1D (gene 1453) (UniProt P48730); assay: NVS_ENZ_hCK1D: NovaScreen (NVS) Enzymatic Assay for human Casein Kinase 1-delta (CK1D) (AID 2283148)
human Casein Kinase 1-delta (CK1D), CSNK1D (gene 1453), sequence (P48730 whole entry, looked up): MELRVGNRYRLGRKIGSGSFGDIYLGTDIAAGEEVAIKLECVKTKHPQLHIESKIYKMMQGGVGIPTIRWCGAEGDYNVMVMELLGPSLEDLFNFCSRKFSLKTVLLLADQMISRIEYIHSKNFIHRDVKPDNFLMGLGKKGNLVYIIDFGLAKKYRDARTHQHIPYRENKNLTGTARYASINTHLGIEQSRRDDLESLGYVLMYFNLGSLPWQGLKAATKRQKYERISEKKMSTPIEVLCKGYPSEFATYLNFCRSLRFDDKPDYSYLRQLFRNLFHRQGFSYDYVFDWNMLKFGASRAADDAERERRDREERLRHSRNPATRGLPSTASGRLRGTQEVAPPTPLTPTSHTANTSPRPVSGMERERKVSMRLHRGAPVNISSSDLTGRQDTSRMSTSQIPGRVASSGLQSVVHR
In short: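 Recombinant human CK1-delta, cell-free; fluorescent substrate with electrophoretic mobility-shift separation of product, read 1 h after dosing. Single 25 uM duplicate screen, then concentration-response up to 50 uM; loss of signal vs DMSO.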

CDK2 (gene 1017) = CDK2 (gene 1017) (UniProt P24941); assay: NVS_ENZ_hCDK2: NovaScreen (NVS) Enzymatic Assay for human Cyclin-Cependent Kinase 2 (CDK2) (AID 2283144)
In short: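 Compounds screened in duplicate at 25 uM, then in singleton concentration-response to a maximum of 50 uM, against recombinant CDK2; kinase activity read 1 hr after dosing by fluorescence with mobility-shift separation of substrate and product.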

[8] = target: human Beta-secretase (BACE), BACE1 (gene 23621) (UniProt P56817); assay: NVS_ENZ_hBACE: NovaScreen (NVS) Enzymatic Assay for human Beta-secretase (BACE) (AID 2283140);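 further: hits are inhibitors that reduce fluorescent substrate signal versus DMSO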
human Beta-secretase (BACE), BACE1 (gene 23621), sequence (P56817 whole entry, looked up): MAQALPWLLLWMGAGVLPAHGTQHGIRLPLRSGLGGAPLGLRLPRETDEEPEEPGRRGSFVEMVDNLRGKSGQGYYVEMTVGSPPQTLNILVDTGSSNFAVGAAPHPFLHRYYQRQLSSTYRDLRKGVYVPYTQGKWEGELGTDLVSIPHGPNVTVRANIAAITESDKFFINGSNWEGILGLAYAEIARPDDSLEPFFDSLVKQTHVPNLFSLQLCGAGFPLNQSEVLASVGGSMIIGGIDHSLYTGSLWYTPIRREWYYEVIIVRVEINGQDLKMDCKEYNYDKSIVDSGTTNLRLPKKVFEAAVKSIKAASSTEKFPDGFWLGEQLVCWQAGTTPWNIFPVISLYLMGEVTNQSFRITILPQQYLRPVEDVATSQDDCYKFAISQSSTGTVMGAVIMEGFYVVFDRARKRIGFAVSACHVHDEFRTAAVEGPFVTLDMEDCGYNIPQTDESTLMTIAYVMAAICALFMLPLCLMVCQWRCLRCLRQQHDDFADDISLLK
Method: NVS_ENZ_hBACE is a biochemical, single-readout assay that uses extracted gene-proteins from SF9 in a cell-free assay. Measurements were taken 1 hour after chemical dosing in a 96-well plate.NVS_ENZ_hBACE is one of one assay component(s) measured or calculated from the NVS_ENZ_hBACE assay. It is designed to make measurements of enzyme activity, a form of enzyme reporter, as detected with fluorescence intensity signals by Fluorescence technology.Data from the assay component NVS_ENZ_hBACE was analyzed into 1 assay endpoint. This assay endpoint, NVS_ENZ_hBACE, was analyzed in the positive analysis fitting direction relative to DMSO as the negative control and baseline of activity. Using a type of enzyme reporter, loss-of-signal activity can be used to understand changes in the enzymatic activity as they relate to the gene BACE1. Furthermore, this assay endpoint can be referred to as a primary readout, because […]. To generalize the intended target to other relatable targets, this assay endpoint is annotated to the protease intended target family, where the subfamily is aspartate protease.
as §1

[9] = target: human Epidermal Growth Factor Receptor (EGFR), EGFR (gene 1956) (UniProt P00533); assay: NVS_ENZ_hEGFR: NovaScreen (NVS) Enzymatic Assay for human Epidermal Growth Factor Receptor (EGFR) (AID 2283151)
In short: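 Cell-free kinase assay, fluorescence plus electrophoretic mobility shift separating substrate and product, read 1 hour after dosing; loss of signal vs DMSO. Duplicate screen at 25 uM, then concentration-response to 50 uM.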

CC(C)(C)C(O)C(Oc1ccc(Cl)cc1)n1cncn1 (centres undefined) was tested, and the outcome [1] was “inactive”.

For CCOC1Oc2ccc(OS(C)(=O)=O)cc2C1(C)C (centres undefined), the outcome [1] was “inactive”.

For O=C1c2ccccc2C(=O)N1SC(Cl)(Cl)Cl, the outcome [2] was “inactive”.

With Clc1ccccc1-c1nnc(-c2ccccc2Cl)nn1 the outcome [3] was “inactive”.

For COC(=O)c1ccccc1S(=O)(=O)NC(=O)N(C)c1nc(C)nc(OC)n1, the outcome [3] was “inactive”.

With CC[C@H](C)[C@H]1O[C@]2(C=C[C@@H]1C)C[C@@H]1C[C@@H](C/C=C(\C)[C@@H](O[C@H]3C[C@H](OC)[C@@H](O[C@H]4C[C@H](OC)[C@@H](O)[C@H](C)O4)[C@H](C)O3)[C@@H](C)/C=C/C=C3\CO[C@@H]4[C@H](O)C(C)=C[C@@H](C(=O)O1)[C@]34O)O2 (tested in a mixture with another compound) the AC50 [4] was 2.74 µM (active).

In the case of N#Cc1c(Cl)c(Cl)c(Cl)c(C#N)c1Cl, the outcome [3] is reported as “inactive”, the outcome [5] is reported as “inactive” and the AC50 [6] is reported as 33.6 µM (active). For the same molecule, the AC50 [4] was 17.7 µM (active).

For CCOc1nc(NC)nc(NC(=O)NS(=O)(=O)c2ccccc2C(=O)OC)n1, the AC50 [7] was 18.4 µM (active).

With CN1CSC(=S)N(C)C1 the outcome [3] was “inactive” and the outcome (CDK2 (gene 1017)) was “inactive”.

In the case of O=C(O)COc1ccc(Cl)cc1Cl, the AC50 [6] is reported as 19.7 µM (active).

For Oc1ccc(Cl)cc1Cc1ccccc1, the AC50 [8] was 18.9 µM (active) [middle of 6 runs], the AC50 [7] was 25.2 µM (active) and 21.9 µM (active) and the outcome [4] was “inactive”.

O=C(O)CCCOc1ccc(Cl)cc1Cl was tested, and the AC50 [6] was 19 µM (active).

C[C@H]1[C@H](c2ccc(Cl)cc2)SC(=O)N1C(=O)NC1CCCCC1 was tested, and the outcome [2] was “inactive”.

In the case of Cc1cc(C)nc(NC(=O)NS(=O)(=O)c2ccccc2C(=O)OC2COC2)n1, the outcome [3] is reported as “inactive”.

With CCC(C)(NC(=O)c1cc(Cl)c(C)c(Cl)c1)C(=O)CCl (centres undefined) the outcome [6] was “inactive”.

For Oc1cc(Cl)ccc1Oc1ccc(Cl)cc1Cl, the AC50 [8] was 25.5 µM (active) and 28.2 µM (active) and 7.92 µM (active), the outcome [8] was “inactive” and the AC50 [3] was 41.4 µM (active). The outcome [2] was “inactive”, the outcome [1] was “inactive” and the outcome [4] was “inactive”.

With CCC(C)(C)C(=O)OC1=C(c2ccc(Cl)cc2Cl)C(=O)OC12CCCCC2 the AC50 [8] was 17.6 µM (active) and the outcome [5] was “inactive”.

With CCCN(CCOc1c(Cl)cc(Cl)cc1Cl)C(=O)n1ccnc1 the outcome [4] was “inactive”.

In the case of CC(C)N(C(=O)COc1nnc(C(F)(F)F)s1)c1ccc(F)cc1, the outcome (CDK2 (gene 1017)) is reported as “inactive”.

O=C(O)C(F)(F)C(F)(F)C(F)(F)C(F)(F)C(F)(F)C(F)(F)C(F)(F)F was tested, and the AC50 [8] was 3.58 µM (active) and 1.2 µM (active), the outcome [3] was “inactive” and the outcome [5] was “inactive”. The outcome [4] was “inactive”.

In the case of CC1(C)C(C=C(Cl)Cl)C1C(=O)OC(C#N)c1ccc(F)c(Oc2ccccc2)c1 (centres undefined), the AC50 [8] is reported as 3.31 µM (active) and the outcome [1] is reported as “inactive”.

With O=C(Nc1ccccc1)Nc1cnns1 the AC50 [8] was 10.7 µM (active), the outcome [5] was “inactive” and the AC50 [6] was 10.9 µM (active).

For COc1nn(CSP(=S)(OC)OC)c(=O)s1, the outcome [2] was “inactive”.

O=S(=O)(O)C(F)(F)C(F)(F)C(F)(F)C(F)(F)C(F)(F)C(F)(F)C(F)(F)C(F)(F)F was tested, and the AC50 [8] was 2.29 µM (active) and 2.36 µM (active) and 8.91 µM (active), the AC50 [5] was 25.4 µM (active) and 27.4 µM (active) and the outcome [2] was “inactive”. The AC50 [7] was 22 µM (active) and 39 µM (active), the AC50 [1] was 18.6 µM (active) and 43.9 µM (active) and the AC50 [9] was 25 µM (active) and 17.4 µM (active). For the same molecule, the AC50 [4] was 35.6 µM (active) and the outcome [4] was “inactive”.
